ELG1 repair inh – blocks ELG1-dependent DNA repair in HEK293T cells; actives 2.3% (n = 330,000); Potency, µM (series often up to 46.1 µM), hits mostly inhibitors; HEK293T ELG1-luciferase reporter, luminescence, 16 h; DNA damage induced by 5-fluorouridine; AID 504467; further: nearly all actives have a fitted effect of over 55% in size
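Reporter activity after DNA damage by 5-fluorouridine is monitored. Compound-treated cells incubate 16 hr at 37 °C, then ONE-Glo is added for 30 min before luminescence reading.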
DT40 TDP1 CPT – DT40-hTDP1 cell growth loss with CPT. chicken DT40 Tdp1-/-;hTDP1 cells + 20 nM CPT, ATP luminescence, 48 h. AID 686979. actives 12% (n = 420,000). Potency, µM (series often up to 46.2 µM), actives largely listed as inhibitors; further: nearly all actives have a fitted effect of over 55% in size
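Chicken DT40 Tdp1-/- cells stably complemented with human TDP1 were seeded at 400 cells/well in medium containing 20 nM camptothecin, exposed to pin-transferred compounds, and grown at 37 °C for at least 48 hr. Viability was read as ATP luminescence.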
IL1B secr inh – inhibitors of inflammasome signaling (IL-1 beta secretion) | THP-1 LPS/ATP IL-1B secretion, AlphaLISA, 16 h; active compounds read low | activity change, % at 57.5 µM | actives 4.7% (n = 360,000) | AID 743279; in the data active means activity change below about -50%; inconclusive means mostly about -30% to -49%
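THP-1 cells pretreated 1 hr with compounds (up to 57.5 uM final), then stimulated with LPS (250 ng/mL final) plus ATP (1.25 mM final); secreted IL-1B measured by AlphaLISA after 16 hr, decreased signal indicating inhibition.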
RORg inh – inhibitors of mouse ROR gamma transcriptional activity. P51450. Drosophila S2 Gal4-RORgamma UAS-luciferase reporter, 20 h. Potency, µM (highest dose often 53.6 µM), hits mostly inhibitors. actives 5.4% (n = 310,000). AID 2551; further: nearly all actives have a fitted effect of over 60% in size
Target sequence (P51450 whole entry, looked up, the tested form may be a part): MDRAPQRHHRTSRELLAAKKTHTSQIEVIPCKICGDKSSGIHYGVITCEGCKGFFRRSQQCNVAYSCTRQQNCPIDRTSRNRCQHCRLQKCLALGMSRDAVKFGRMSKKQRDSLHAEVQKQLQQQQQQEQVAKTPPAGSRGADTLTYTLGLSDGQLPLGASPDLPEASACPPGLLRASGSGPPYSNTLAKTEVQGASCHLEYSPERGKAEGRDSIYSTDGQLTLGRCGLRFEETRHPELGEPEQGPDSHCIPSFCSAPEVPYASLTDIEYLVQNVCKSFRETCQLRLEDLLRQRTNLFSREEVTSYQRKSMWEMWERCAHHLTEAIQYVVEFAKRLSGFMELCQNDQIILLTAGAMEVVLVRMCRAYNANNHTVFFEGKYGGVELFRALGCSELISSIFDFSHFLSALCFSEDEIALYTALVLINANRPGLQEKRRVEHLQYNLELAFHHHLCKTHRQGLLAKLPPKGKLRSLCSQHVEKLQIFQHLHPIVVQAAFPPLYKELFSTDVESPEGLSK
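Luminescence from a UAS-regulated Photinus luciferase reporter in stably transfected Drosophila Schneider cells is measured; decreased signal marks ROR gamma inhibition. Fusion expression is induced by 700 uM copper sulfate for 20 hr.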
Gal4-VP16 FLuc – counter-screen for ROR gamma inhibitors: Gal4-VP16 reporter; Drosophila S2 Gal4-VP16 UAS-luciferase, luminescence, 20 h; Potency, µM (top dose mostly 53.6 µM), most hits filed as inhibitors; actives 3.5% (n = 310,000); AID 2546;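 further: Gal4-VP16 expression switched on by copper sulfate through the metallothionein promoter; nearly all actives have a fitted effect of over 50% in size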
DT40 TDP1 no CPT – qHTS for Inhibitors of human tyrosyl-DNA phosphodiesterase 1 (TDP1): qHTS in cells in absence of CPT; DT40 Tdp1-/- hTDP1 cells, no CPT, ATP luminescence, 48 h; actives 15% (n = 420,000); Potency, µM (highest dose often 46.2 µM), actives largely listed as inhibitors; further: nearly all actives have a fitted effect of over 55% in size
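Luminescent ATP content (CellTiter-Glo) served as the growth readout. Knockout chicken DT40 cells expressing human TDP1 were exposed to compounds without camptothecin for a minimum 48 hr at 37 °C.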
Numbers stand for hits; i = inactive; ? = inconclusive; nt = not tested or not shown; [ ] = another dose, or the depositor's remark. Compounds with a hit are over-represented: about 21% of the library has one in this group of screens. Unless noted, the call rests on the fitted dose curve; in most records, active means well fitted curve in the direction sought with a large enough effect; inconclusive means small, poorly fitted or top-dose-only effect, or another doubt; inactive means no such curve, though single readings can be large; an effect the other way counts as inactive or inconclusive.

SMILES	ELG1 repair inh	DT40 TDP1 CPT	IL1B secr inh	RORg inh	Gal4-VP16 FLuc	DT40 TDP1 no CPT
COc1ccccc1/C=C/C(=O)c1c2c(c(C)[nH]c1=O)CCCC2	18µM	?	-101	5.6µM	4.5µM	?
Cc1ccc2c(Cl)c(C(=O)N/N=C/c3cccn3C)sc2c1	?	8.2µM	i	1.3µM	1.6µM	8.2µM
CN1CCC(N(C)C(=O)c2sc3cc(F)ccc3c2Cl)CC1	i	i	i	i	i	i
Cc1cc(C)n2nc(C(=O)OCC(=O)N(C)Cc3ccccc3)nc2n1	i	i	i	nt	nt	i
COc1cc(C2C(C#N)=C(N)N(N(C)C)C3=C2C(=O)CC(C)(C)C3)ccc1O (stereo unspecified)	i	i	i	i	i	i
CC(=O)N1CCC2(CC1)OC(=O)C(C)=C2C(=O)NCc1cccc(Cl)c1	nt	i	nt	nt	nt	i
CC(C)[C@H](NC(=O)c1ccco1)C(=O)Nc1ccc(N2CCCCCC2)cc1	nt	i	i	nt	nt	i
CCC1([N+](=O)[O-])COC(c2ccc(Cl)cc2)OC1 (stereo unspecified)	nt	i	i	nt	nt	i
CN(C)c1ccc(NS(=O)(=O)c2cccc(Cl)c2)cc1	i	i	i	i	i	10µM
CN(C)S(=O)(=O)n1cc(/C=C(\NC(=O)c2ccccc2F)C(=O)NCCN2CCOCC2)c2ccccc21	nt	?	i	nt	nt	12µM
CCCCCCCCCCCC[n+]1ccc(C)c2ccccc21	nt	2µM	nt	nt	nt	2µM
COC(=O)C1=C(C#N)NC(C)=C(C(=O)OC(C)C)C1c1cccc([N+](=O)[O-])c1 (stereo unspecified)	nt	30µM	nt	i	i	19µM
COC(=O)c1cc(-c2ccc(Cl)cc2)n[nH]1	?	?	i	i	i	i
CNc1c(Br)cc(C=O)cc1Br	nt	?	nt	nt	nt	i
COc1ccccc1S(=O)(=O)Cc1ccc(C(=O)N2CCN(c3cc(Cl)ccc3C)CC2)o1	nt	?	nt	nt	nt	8.2µM
CCOC(=O)C1CCCN(C(=O)C2CCCN(S(=O)(=O)c3ccc4c(c3)oc(=O)n4C)C2)C1 (stereo unspecified)	?	i	i	i	i	?
CCc1ccc(C2CC(=O)c3c([nH]c(C(=O)OC4CCCCCC4)c3C)C2)cc1 (stereo unspecified)	nt	i	nt	nt	nt	i
COc1cc(C(=O)NNC(=S)NC(=O)/C=C/c2ccccc2)cc(OC)c1OC	i	16.4µM	i	2.82µM	3.98µM	?
Cc1cc2oc(=O)cc(CN3CCCCCCC3)c2cc1Cl	nt	?	i	nt	nt	?
COc1ccc2c(c1)c(CC(=O)Nc1cc(C)ccc1C)c(C)n2C(=O)c1ccc(Cl)cc1	?	?	i	i	i	16µM
COc1cccc(OC)c1C(=O)Nc1cccc(-c2nc3cc(C)cc(C)c3o2)c1	nt	13µM	nt	nt	nt	7.3µM
Cc1cc(C)c(S(=O)(=O)Nc2c(C)[nH]c(=O)[nH]c2=O)c(C)c1	?	16µM	i	?	i	23µM
CC1CCN(CCCNC(=O)CCCNC(=O)Cn2cnc3sc4c(c3c2=O)CCCC4)CC1	i	i	-100.6	i	i	i
O=C(COc1cccc(Br)c1)Nc1ccc(N2CCOCC2)cc1N1CCOCC1	i	18µM	i	nt	nt	?
NC(N)=NCCC[C@@H](N)C(=O)NCC(=O)N[C@@H](CC(=O)O)C(=O)N[C@@H](Cc1c[nH]c2ccccc12)C(=O)O	nt	nt	nt	i	i	nt
SMILES	ELG1 repair inh	DT40 TDP1 CPT	IL1B secr inh	RORg inh	Gal4-VP16 FLuc	DT40 TDP1 no CPT
CCC(Sc1nc2ccccc2c(=O)n1CCc1ccc(OC)c(OC)c1)C(=O)N(CC)CC (stereo unspecified)	nt	6.5µM	nt	nt	nt	6.5µM
Cc1ccc(NC(=O)c2cc(-c3ccccc3O)n[nH]2)cc1Cl	i	i	i	i	i	i
COc1ccc(Nc2nc(N)nc(CSC(=S)N3CCCCC3C)n2)cc1 (stereo unspecified)	i	?	-62	13µM	i	18µM
COc1cccc(N2C(=O)CC(Sc3nc(C)cc(C)n3)C2=O)c1 (stereo unspecified)	i	i	i	i	?	i
Cc1ncc2c(c1CNC(=O)CN1CCCC1)CCN(C(=O)c1ccc(F)cc1F)C2	nt	i[9.04 µM]	nt	nt	nt	i
O=C(Nc1ccc2c(c1)OCCO2)C(c1ccccc1)n1c(=O)c(-c2ccco2)nc2ccccc21 (stereo unspecified)	nt	4.1µM	i	nt	nt	?
CCC(C)Sc1ccc([C@@H]2[C@@H]3C(=O)N(CC)C(=O)[C@@H]3[C@]3(C(=O)OC)CCCCN23)cc1OC (stereo partly specified)	i	?	i	nt	nt	?

Screening results: PubChem, National Center for Advancing Translational Sciences (NCATS)
